About 83,000 compounds went through this panel and 20% of them were active in at least one assay; those are over-represented in the sample as a whole.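 How to read the values: 0–100, growth inhibition (40 = 60% inhibited); 0, no net growth; -100 to 0, cell death (-40 = 40% of starting cells died; -100 = all dead).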 Values without a mark were called inactive. Active and inactive are the calls of the source.
Each compound was assayed on EKVX NSCLC (assay: NCI-60 one-dose screen, 48 h (100 = growth as untreated, 0 = no growth, -100 = all killed)). Settings: 10 µM.
Protocol: Growth inhibition of the EKVX human Non-Small Cell Lung tumor cell line is measured as a screen for anti-cancer activity. Cells are grown in 96 well plates and exposed to the test compound for 48 hours. Compounds are tested at a single concentration, which is 10^-5 M for most compounds. The reported endpoint is percent growth (GI% or GIPRCNT), where numbers from 0 - 100% represent growth inhibition, and numbers from -100% - 0 represent cell death. For example, a value of 40 represents 60% growth inhibition. A value of 0 means no net growth occurred over the course of the experiment. A value of -40 indicates 40% of cells at the beginning of the experiment died by the end of the experiment. A value of -100 means all cells are dead at the end of the experiment.
NCI-60 Human Tumor Cell Lines Screen was performed using the standard one-dose NCI protocol, which is described in more detail at https://dtp.cancer.gov/discovery_development/nci-60/default.htm.
Compounds with GIPRCNT values below 10 were considered active. Activity score was based on GIPRCNT using the following formula: […]
Score is 0 for GIPRCNT values of 100 or above, 50 for GIPRCNT values of 0, and 100 for GIPRCNT values of -100.
For `O=C(/C=C/c1cccc(Br)c1)c1nc2ccccc2n1Cc1ccc(Br)cc1`, the growth was -54.8% (active). `COC(=O)C[C@](O)(CCCC(C)C)C(=O)O[C@H]1C(OC)=C[C@@]23CCCN2CCc2cc4c(cc2[C@@H]13)OCO4` gave a growth of 14.2%. `COc1ccc(OC)c(/C=C/C(=O)c2nc3ccccc3n2Cc2ccc(F)cc2)c1` was tested, and the growth was -62.1% (active). With `O=C([Se]C1C=CCCC1)c1ccc(C(=O)[Se]C2C=CCCC2)s1` (stereo not given) the growth was -89.9% (active). `Cc1ccc2[nH]c(=S)n(-c3ccc(F)cc3)c(=O)c2c1` gave a growth of 95.1%. `COC(=O)c1ccc(-n2cc(CCCN(CCNc3ccnc4cc(Cl)ccc34)C(=O)CCC(=O)O[C@@H]3O[C@@H]4OC5(C)CC[C@H]6[C@H](C)CC[C@@H]([C@H]3C)[C@@]46OO5)nn2)cc1` gave a growth of 49.4%. In the case of `COc1cc2cc(C(=O)N3C[C@@H](CCl)c4c3cc(OC(=O)N3CCN(C(=O)CCC(=O)N5CCN(C)CC5)[C@@H]5CSSC[C@@H]53)c3ccccc43)[nH]c2c(OC)c1OC`, the growth is reported as -84.6% (active). `CC(=C\C(=O)Oc1ccc2c3c1OC1C(O)CCC4(O)C(C2)N(CC2CCC2)CCC314)/C=C1\CCCc2ccccc21` (stereo not given) showed a growth of 49.7%. For `CC[C@]12C=CCN3CC[C@@]4(c5ccc(OC)cc5N(C)[C@H]4[C@@](O)(C(=O)OC)[C@@H]1OC(=O)CCCC[P+](c1ccc(OC)cc1)(c1ccc(OC)cc1)c1ccc(OC)cc1)[C@@H]32`, the growth was -59.7% (active). Compound `CC[C@]12C=CCN3CC[C@@]4(c5ccc(OC)cc5N(C)[C@H]4[C@@](O)(C(=O)OC)[C@@H]1OC(=O)CCCC[P+](C1CCCCC1)(C1CCCCC1)C1CCCCC1)[C@@H]32` has a growth of 13.2%. With `COP(=O)(CC(F)(F)C(F)(F)F)OC` the growth was 81.1%. With `CCOC(=O)C1=C(Nc2ccccc2)C(=O)OC12C(=O)Nc1ccccc12` (stereo not given) the growth was 95.2%. `CC1=C(C=O)C2=C(C)C3(CC3)[C@@](C)(O)C(=O)C2=C1` showed a growth of 68%. With `CC[C@]12C=CCN3CC[C@@]4(c5ccc(OC)cc5N(C)[C@H]4[C@@](O)(C(=O)OC)[C@@H]1OC(=O)CCC[P+](c1ccc(C)cc1)(c1ccc(C)cc1)c1ccc(C)cc1)[C@@H]32` the growth was -94.7% (active). `CC1=C(COCCOC(=O)c2ccc(S(=O)(=O)F)cc2)C2=C(C)C3(CC3)[C@@](C)(O)C(=O)C2=C1` was tested, and the growth was -32.7% (active). `CC[C@]12C=CCN3CC[C@@]4(c5ccc(OC)cc5N(C)[C@H]4[C@@](O)(C(=O)OC)[C@@H]1OC(=O)CCCC[P+](c1ccc(C)cc1)(c1ccc(C)cc1)c1ccc(C)cc1)[C@@H]32` was tested, and the growth was -93.8% (active). With `Cc1c2oc3c(C)ccc(C(=O)N[C@@H]4C(=O)N[C@H](C(C)C)C(=O)N5CCC[C@H]5C(=O)N(C)CC(=O)N(C)[C@@H](C(C)C)C(=O)OC4C)c3nc-2c(C(=O)N[C@@H]2C(=O)N[C@H](C(C)C)C(=O)N3CC(=O)C[C@H]3C(=O)N(C)CC(=O)N(C)[C@@H](C(C)C)C(=O)OC2C)c(N)c1=O` (stereo not given in full) the growth was -12.5% (active). `C=CC[Se]C(=O)c1cncc(C(=O)[Se]CC=C)c1` was tested, and the growth was -97.9% (active). `CC12OOC(C)(OO1)C2CCC(=O)OCCNc1ccnc2cc(Cl)ccc12` (stereo not given) was tested, and the growth was -60.6% (active). Work on `C#CC[Se]C(=O)c1ccc(C(=O)[Se]CC#C)s1` yielded a growth of 48.4%. In the case of `CC(C)C[C@H](NC(=O)CNC(=O)C[C@H]1O[C@@H]2OC3(C)CC[C@H]4[C@H](C)CC[C@@H]([C@H]1C)[C@@]24OO3)B(O)O`, the growth is reported as 26.7%. In the case of `C[C@H]1[C@H](OC(=O)CCC(=O)N(CCCc2cn(-c3ccc([N+](=O)[O-])cc3)nn2)CCNc2ccnc3cc(Cl)ccc23)O[C@@H]2OC3(C)CC[C@H]4[C@H](C)CC[C@@H]1[C@@]24OO3`, the growth is reported as 46.8%. For `CC(C)N=C([Se])NC(=O)c1cccs1`, the growth was 14.7%. `COC(=O)CCn1c(-c2ccc(-n3cc(-c4ccc(O[C@H]5O[C@@H]6OC7(C)CC[C@H]8[C@H](C)CC[C@@H]([C@H]5C)[C@@]68OO7)cc4)nn3)cc2)nc2ccccc21` was tested, and the growth was 23.5%. With `CC1=C(CCC=NNC(N)=O)C2=C(C)C3(CC3)[C@@](C)(O)C(=O)C2=C1` the growth was -25.1% (active). In the case of `O=C(/C=C/c1ccc(Br)cc1)c1nc2ccccc2n1Cc1ccc(Br)cc1`, the growth is reported as 1.19% (active). `CC(C)N=C([Se])NC(=O)c1ccccc1` was tested, and the growth was -56.8% (active). For `CC1=C(CCC=O)C2=C(C)C3(CC3)[C@@](C)(O)C(=O)C2=C1`, the growth was -81.6% (active). For `COc1ccc2cc([C@H](C)C(=O)[Se]CCC#N)ccc2c1`, the growth was -83.7% (active). In the case of `O=C(/C=C/c1cccc(Br)c1)c1nc2ccccc2n1Cc1ccc(F)cc1`, the growth is reported as 20.1%. With `O=C(/C=C/c1ccco1)c1nc2ccccc2n1Cc1ccc(Br)cc1` the growth was 17.8%. Compound `O=C(NC([Se])=NC1CCCCC1)c1ccc2c(c1)OCO2` has a growth of 56.8%. `COC(=O)C[C@](O)(CCC(C)C)C(=O)O[C@H]1C(OC)=C[C@@]23CCCN2CCc2cc4c(cc2[C@@H]13)OCO4` was tested, and the growth was -16.2% (active). `O=C(/C=C/c1ccc(Cl)cc1)c1nc2ccccc2n1Cc1ccc(F)cc1` gave a growth of 20.4%. `O=C(/C=C/c1ccc(F)cc1)c1nc2ccccc2n1Cc1ccc(F)cc1` gave a growth of 13.6%. Work on `CN(C)CCc1cn(C2CCC2)c2cccc(O)c12` yielded a growth of 94.9%. Compound `CC12OOC(C)(OO1)C2CCC(=O)NCCNc1ccnc2cc(Cl)ccc12` (stereo not given) has a growth of 88.6%. With `O=C(/C=C/c1ccccc1Cl)c1nc2ccccc2n1Cc1ccc(F)cc1` the growth was -91.6% (active). For `C#CC[Se]C(=O)c1ccc2n[se]nc2c1`, the growth was 13.8%. Work on `C#CCCCN(CCNc1ccnc2cc(Cl)ccc12)C(=O)CCC(=O)O[C@@H]1O[C@@H]2OC3(C)CC[C@H]4[C@H](C)CC[C@@H]([C@H]1C)[C@@]24OO3` yielded a growth of 42.3%.

From PubChem BioAssay (NCI)
